# Source: PubChem BioAssay AID588397 (National Center for Advancing Translational Sciences (NCATS), 2011)
# The whole screen tested about 1,300 compounds, of which about 1,000 (77%) were called active. Not shown: some 7% with an inconclusive outcome. The call rests on the fitted dose curve; in most records, active means well fitted inhibition curve with a large enough effect; inconclusive means small, poorly fitted or top-dose-only effect; inactive means no such curve, though single readings can be large or run the other way. So high a share suggests a set chosen from earlier hits. Some of the results follow.
# Assay: qHTS of small molecules that selectively kill Giardia lamblia: Hit Validation.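 Further: viability measured as ATP content by luminescence so killing lowers signal; nearly all actives have a fitted effect of over 65% in size.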
# Details: Giardia lamblia trophozoite viability, dose-response; series mostly up to 38.3 µM
# Procedure, shortened: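 Trophozoite viability was measured as ATP-dependent luminescence, read 15-30 min after reagent addition. Before that, parasites at 100 cells/well were exposed to compounds for 48 h, anaerobically, at 37 deg C.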
# Potency means the concentration at half of the fitted maximal effect.
row,SMILES,Potency
1,Cc1cc2nc(-c3ccc[nH]c3=O)[nH]c2cc1C,0.729 µM (active)
2,CN(C)C(=O)C[n+]1ccc(C(N)=O)cc1,inactive
3,COc1ccc(NC(C)C(=O)N/N=C/c2ccc([N+](=O)[O-])s2)cc1 (stereo not drawn),1.63 µM (active)
4,Cc1ccc(OCC(=O)c2cc(C)n(C)c2C)c([N+](=O)[O-])n1,1.45 µM (active)
5,O=C(Cc1ccc([N+](=O)[O-])cc1)N/N=C/c1ccc([N+](=O)[O-])o1,1.16 µM (active)
6,O=C(Nc1ccc2[nH]ccc2c1)c1ccccc1,2.05 µM (active)
7,CCCCCCCC(=O)N/N=C/c1ccc([N+](=O)[O-])o1,0.579 µM (active)
8,COc1ccc(S(=O)(=O)N2CCCCC2)cc1NC(=O)c1ccc([N+](=O)[O-])o1,1.45 µM (active)
9,COc1ccc(-n2nc([N+](=O)[O-])c(=NC3CCN(Cc4ccccc4)CC3)n2O)cc1,0.729 µM (active)
10,C[C@@H]1CN([C@@H](C)CO)C(=O)c2cccc(NS(=O)(=O)c3cccs3)c2O[C@H]1CN(C)Cc1ccc(C(F)(F)F)cc1,3.65 µM (active)
11,Cc1cccnc1NC(=O)c1ccc([N+](=O)[O-])o1,0.918 µM (active)
12,CCN(CC)CCCC(C)Nc1c2ccc(Cl)cc2nc2ccc(OC)cc12 (stereo not drawn),0.13 µM (active)
13,NC(=O)c1ccc(Nc2ccc([N+](=O)[O-])cc2[N+](=O)[O-])cc1,2.9 µM (active)
14,Cc1ccc(NC(=S)N/N=C/c2ccc([N+](=O)[O-])s2)cc1,2.31 µM (active)
15,Cc1ccc(C(=O)c2c3ccc([N+](=O)[O-])cc3[n+]([O-])n2CCC(N)=O)cc1,6.5 µM (active)
16,O=C(COC(=O)c1cc(Cl)ccc1O)NC(=O)NCc1ccccc1,inactive
17,COc1ccccc1CN=c1c([N+](=O)[O-])nn(-c2ccc3c(c2)OCCO3)n1O,4.6 µM (active)
18,O=C(Cc1ccc(Cl)cc1)Nc1ncc([N+](=O)[O-])s1,0.818 µM (active)
19,O=S1(=O)[C@H]2C[C@@H]3C=C[C@@]2(CN1Cc1cccc(F)c1)O3,inactive
20,O=C(c1cccc(F)c1)N1CCN(c2ccc([N+](=O)[O-])c3cccnc23)CC1,3.26 µM (active)
21,COc1ccc2c3n([n+]([O-])c2c1)CCN=C3c1ccc(C)cc1,0.365 µM (active)
22,Cc1c[n+]([O-])ccc1[N+](=O)[O-],1.3 µM (active)
23,COc1cccc(NC(=O)COc2cccnc2[N+](=O)[O-])c1,4.6 µM (active)
24,O=C(N/N=C/c1ccc([N+](=O)[O-])o1)c1ccccc1-n1cccc1,1.16 µM (active)

row,SMILES,Potency
1,Brc1ccc(CNc2nc3ccccc3n2CCN2CCCCC2)cc1,0.516 µM (active)
2,Cc1ccc(-n2nc3c(N4CCC(C(=O)NCc5cccc(F)c5)CC4)nnc(C)c3c2C)cc1,inactive
3,CC(=O)Nc1ccc(NS(=O)(=O)c2ccc(C)cc2)c([N+](=O)[O-])c1,0.516 µM (active)
4,O=C(/C=C/c1ccc([N+](=O)[O-])s1)N1CCCC1,1.83 µM (active)
5,Cc1ccc(OCC(=O)Nc2nc(C)c(Cl)cc2Cl)c([N+](=O)[O-])n1,5.79 µM (active)
6,O=C(CSc1ccsc1[N+](=O)[O-])NCCc1ccc(Cl)cc1,1.3 µM (active)
7,CC(=O)N(/N=C/c1ccc([N+](=O)[O-])o1)c1nc2ccccc2c(=O)n1-c1ccccc1,1.03 µM (active)
8,Nc1c(Cl)cc(C2=NCCn3c2c2ccccc2[n+]3[O-])cc1Cl,0.326 µM (active)
9,COCCNc1cc(NCCOC)c([N+](=O)[O-])cc1[N+](=O)[O-],1.45 µM (active)
10,O=[N+]([O-])c1ccc(/C=N/Nc2ccnc3cc(Cl)ccc23)o1,2.05 µM (active)
11,O=c1[nH][nH]c(-c2ccccc2)c1C=Nc1ccc(OC(F)(F)F)cc1,inactive
12,O=[N+]([O-])C(/C=C(\Cl)[N+](=O)[O-])=C(N1CCCCC1)N1CCCCC1,0.516 µM (active)
13,CC(NC(=O)c1ccc([N+](=O)[O-])o1)C12CC3CC(CC(C3)C1)C2 (stereo not drawn),0.918 µM (active)
14,CCc1ccc(-c2nc3c(=O)n(C)c(=O)nc-3n(CC)n2)cc1,0.183 µM (active)
15,COc1ccc(S(=O)(=O)N2CCN(C(=O)c3ccc([N+](=O)[O-])o3)CC2)cc1,1.3 µM (active)
16,COC(=O)Nc1nc2ccc(Sc3ccccc3)cc2[nH]1,0.23 µM (active)
17,Cc1onc(NC(=O)c2ccc([N+](=O)[O-])o2)c1Br,1.63 µM (active)
18,Cc1ccc(C(=O)c2c3ccc([N+](=O)[O-])cc3[n+]([O-])n2CCCN)cc1,4.6 µM (active)
19,CCOC(=O)c1nnn(-c2ccc([N+](=O)[O-])cc2[N+](=O)[O-])c1C,8.18 µM (active)
20,O=C(O)c1ccc(NC(=O)c2cc3ccccc3o2)cc1,6.5 µM (active)
21,CN1C(=O)/C(=C/c2ccc(O)c([N+](=O)[O-])c2)NC1=S,3.26 µM (active)
22,CCOc1cc(C=O)ccc1OCCn1c([N+](=O)[O-])cnc1C,0.65 µM (active)
23,Cc1ccc(C(CC(=O)O)NC(=O)c2ccc(S(=O)(=O)N3CC(C)OC(C)C3)cc2)cc1 (stereo not drawn),inactive
24,CN(C)c1cc(NC(=O)CNC(C)(C)CC(C)(C)C)c2ccccc2n1,1.03 µM (active)

row,SMILES,Potency
1,Cc1cc(C(=O)COc2cccnc2[N+](=O)[O-])c(C)n1-c1ccccc1,0.365 µM (active)
2,Cc1cnc([N+](=O)[O-])n1CCOC(=O)NC(=O)c1c(F)cccc1F,1.3 µM (active)
3,N#CC1C=Cc2c(ccc3ccccc23)N1C(=O)c1ccccc1 (stereo not drawn),1.63 µM (active)
4,Nc1ccc(/C=C/c2nccc3ccccc23)cc1,3.26 µM (active)
5,CC1CCc2c(sc(NC(=O)CCCn3cnc([N+](=O)[O-])n3)c2C(N)=O)C1 (stereo not drawn),4.6 µM (active)
6,CCNc1nc(NCC)nc(N/N=C/c2ccc([N+](=O)[O-])o2)n1,2.59 µM (active)
7,CSCCC(NS(=O)(=O)c1ccc2c(c1)OCCO2)C(=O)N(C)Cc1ccccc1F (stereo not drawn),inactive
8,O=C(N/N=C/c1ccc([N+](=O)[O-])s1)C(O)c1ccccc1 (stereo not drawn),2.9 µM (active)
9,O=[N+]([O-])c1nn(-c2ccccc2)n(O)c1=NC1CCN(Cc2ccccc2)CC1,0.365 µM (active)
10,CCCC(=O)N1CCN(c2ccc(NC(=O)c3ccc([N+](=O)[O-])o3)cc2)CC1,0.729 µM (active)
11,O=C(Nc1ncc([N+](=O)[O-])s1)c1ccco1,0.818 µM (active)
12,Cc1ccccc1/C=N/Nc1ccnc2cc(Cl)ccc12,0.326 µM (active)
13,CCN(CC)CC(=O)c1c(C)n(C)c2ccc(OC)cc12,inactive
14,Cc1ccccc1NCC(=O)N/N=C\c1ccc([N+](=O)[O-])s1,3.26 µM (active)
15,N#C/C(=C/c1ccc(O)c([N+](=O)[O-])c1)C(=O)Nc1ccccc1,3.26 µM (active)
16,O=C(Nc1cccc2ccccc12)c1ccc([N+](=O)[O-])o1,1.03 µM (active)
17,CS(=O)(=O)N1CCN(c2ccc(NC(=O)c3ccc([N+](=O)[O-])o3)cc2)CC1,0.579 µM (active)
18,CCOP(=O)(OCC)c1cccc(P(=O)(c2ccccc2)c2ccccc2)c1O,inactive
19,O=C1NC(=S)S/C1=C\C=C\c1ccc([N+](=O)[O-])o1,0.326 µM (active)
20,NC(=S)NN=C1CCCCCCCC1,23.1 µM (active)
21,COc1ccccc1C1OC2=C(Nc3ccc([N+](=O)[O-])cc3N2)C1=O (stereo not drawn),3.65 µM (active)
22,NC(=O)c1ccsc1NC(=O)c1ccc([N+](=O)[O-])o1,1.3 µM (active)
23,CCc1cccc(NC(=O)CCCSc2nc3ccccc3[nH]2)c1,inactive
24,O=C(c1ccc([N+](=O)[O-])o1)N1CCOCC1,1.83 µM (active)

row,SMILES,Potency
1,O=C(Nc1ccc(-c2cn3ccsc3n2)cc1)C1CC1,3.26 µM (active)
2,COc1ccc(-c2cn3cc([N+](=O)[O-])ccc3n2)cc1OC,1.83 µM (active)
3,Cc1nnc(SCc2ccc([N+](=O)[O-])cc2)[nH]c1=O,2.31 µM (active)
4,CN(C(=O)CN1CCN(c2ccc([N+](=O)[O-])cn2)CC1)c1ccccc1,4.1 µM (active)
5,O=C(NC12CC3CC(CC(C3)C1)C2)c1ccc([N+](=O)[O-])o1,1.03 µM (active)
6,O=C(NN1C(=O)c2ccccc2NC1c1ccc([N+](=O)[O-])o1)c1ccc([N+](=O)[O-])cc1 (stereo not drawn),2.05 µM (active)
7,Nc1ncnc2c1ncn2C1O[C@H](CO)[C@@H](O)[C@@H]1O (stereo partly drawn),0.818 µM (active)
8,Cc1oc2cc([N+](=O)[O-])c(O)c([N+](=O)[O-])c2c1C(=O)c1ccc(Br)cc1,2.31 µM (active)
9,Cc1ncc([N+](=O)[O-])n1CCOC(=O)c1cc(Cl)cc(Cl)c1N,0.163 µM (active)
10,O=C(N/N=C/c1ccc([N+](=O)[O-])s1)c1ccccc1,1.63 µM (active)
11,CCOC(=O)c1ccc(NS(C)(=O)=O)cc1,inactive
12,C(=C\c1nccc2ccccc12)/c1ccc(N2CCOCC2)cc1,2.31 µM (active)
13,O=C(N/N=C/c1cc2c(cc1[N+](=O)[O-])OCO2)c1ccccn1,7.29 µM (active)
14,O=C(COC(=O)c1ccc(Br)o1)Nc1ncc([N+](=O)[O-])s1,2.31 µM (active)
15,O=C(NNC(=O)c1ccncc1)Nc1cccc([N+](=O)[O-])c1,inactive
16,CCN1C[C@@H]2[C@@H]3C(=O)N(Cc4ccccc4)C(=O)[C@@H]3[C@](C)(C1=O)N2C(=O)c1ccccc1,inactive
17,COc1cc(-c2noc(C)c2C(=O)NCC[C@@H]2CCCN2C)cc(OC)c1OC,inactive
18,Cc1cc2ccccn2c1C(=O)c1ccc([N+](=O)[O-])cc1[N+](=O)[O-],4.6 µM (active)
19,O=C(COc1cccnc1[N+](=O)[O-])NCc1cccs1,8.18 µM (active)
20,O=C(Nc1ccc(NC(=O)c2ccc([N+](=O)[O-])o2)cc1Cl)c1ccco1,1.03 µM (active)
21,CC(C)CC(=O)Nc1ncc([N+](=O)[O-])s1,0.206 µM (active)
